# Assays:
# [1] = test system: Human papillomavirus type 1a protein E7 (residues 44-93); assay: HPV1a E7 fragment binders on microarrays, primary screen, biochemical, small-molecule microarray, residues 44-93, 635 nm fluorescence (AID 1108); settings: small-molecule microarray binding, fluorescence 635 nm; higher = more signal;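 note: E7 fragment applied at 1 µg/mL in TBST for 1 h at 4 C; score combines spot fluorescence with its signal to noise ratio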
# [2] = modulators of HCV replicon luciferase signal, primary screen, HCV replication inhibitor project, Huh7 cells, luciferase reporter (AID 1109); settings: 48 h, higher = more signal;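 note: huh7 hepatoma cells harbouring a luciferase neomycin HCV replicon reporter; luciferase luminescence as measure of HCV replicon replication; test concentration not given here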
# [3] = biological target: Left-right determination factor 2 (Homo sapiens) (UniProt O00292); assay: LEFTY2 binders on small-molecule microarrays, primary screen, biochemical, small-molecule microarray, 635 nm fluorescence scan (AID 1110); settings: LEFTY2 binding, higher = more signal
# [4] = biological target: Calmodulin-1 (Homo sapiens) (UniProt P0DP23); assay: CALM1 binders on microarrays, EGTA buffer, profiling panel, biochemical, small-molecule microarray, Cy5-labelled CALM1 (AID 1111); settings: Cy5-CALM1 binding fluorescence, higher = more signal;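 note: labelled calmodulin applied in Tris saline Tween buffer holding calcium plus EGTA and DTT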
# [5] = biological target: Calmodulin-1 (Homo sapiens) (UniProt P0DP23); assay: calcium-bound CALM1 binders on microarrays, profiling panel, artefact control for SMM control-protein annotation, biochemical, small-molecule microarray, Cy5-labelled CALM1, plus calcium (AID 1112); settings: Cy5-CALM1 binding fluorescence, higher = more signal;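 note: score merges spot fluorescence with signal to noise from triplicate slides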
# [6] = small-molecule microarray binders of probe aWnt5a, primary screen, biochemical, biotinylated probe, 635/667 nm fluorescence (AID 1113); settings: higher = more signal;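 note: score merges 667 nm fluorescence intensity with signal-to-noise per printed feature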
# [7] = small-molecule microarray binders of probe aShh, primary screen, biochemical, biotinylated probe, 635/667 nm fluorescence (AID 1114); settings: higher = more signal;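 note: probe is biotin-labelled aShh protein from a stem cell growth factor screen; measures binding of labelled protein to compounds printed on the slide; score merges feature fluorescence at 667 nm with signal-to-noise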
# [8] = small-molecule microarray binders of probe aNog, primary screen, biochemical, biotinylated probe, 635/667 nm fluorescence (AID 1115); settings: higher = more signal;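 note: probe is biotinylated aNog protein used at 0.15 µg/mL for 1 h at 4 C; z-score combines 667 nm fluorescence of each spot with its signal to noise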
# [9] = biological target: Torsin-1A-interacting protein 1 (Homo sapiens) (UniProt Q5JTV8); assay: LAP1 binders from COS7 cell lysate, primary screen, small-molecule microarray, 635/667 nm fluorescence (AID 1116); settings: COS7-hLAP1 lysate binding, 635 nm fluorescence, higher = more signal
# [10] = biological target: Alpha-bungarotoxin (Bungarus multicinctus) (UniProt P60615); assay: alpha-bungarotoxin binders on microarray, profiling panel, artefact control for SMM control protein annotation, biochemical, small-molecule microarray, Alexa647 label, 635/667 nm fluorescence (AID 1117); settings: alpha-BTX-A647 binding fluorescence, higher = more signal
# Sequence of Alpha-bungarotoxin (Bungarus multicinctus) (P60615 whole entry, looked up): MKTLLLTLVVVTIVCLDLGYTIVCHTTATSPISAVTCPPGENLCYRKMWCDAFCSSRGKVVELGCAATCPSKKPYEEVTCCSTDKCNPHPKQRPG
# Sequence of Left-right determination factor 2 (Homo sapiens) (O00292 whole entry, looked up): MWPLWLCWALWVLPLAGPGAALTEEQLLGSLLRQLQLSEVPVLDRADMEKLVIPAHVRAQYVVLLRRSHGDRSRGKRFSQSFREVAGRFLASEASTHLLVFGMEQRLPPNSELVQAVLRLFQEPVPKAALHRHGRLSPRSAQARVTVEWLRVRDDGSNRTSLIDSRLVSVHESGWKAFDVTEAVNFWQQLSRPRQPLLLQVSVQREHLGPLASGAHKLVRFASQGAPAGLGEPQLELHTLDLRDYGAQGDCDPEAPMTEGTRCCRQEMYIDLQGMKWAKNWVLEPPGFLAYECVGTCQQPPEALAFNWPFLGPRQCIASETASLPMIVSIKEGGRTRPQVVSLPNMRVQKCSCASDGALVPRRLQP
# Sequence of Torsin-1A-interacting protein 1 (Homo sapiens) (Q5JTV8 whole entry, looked up): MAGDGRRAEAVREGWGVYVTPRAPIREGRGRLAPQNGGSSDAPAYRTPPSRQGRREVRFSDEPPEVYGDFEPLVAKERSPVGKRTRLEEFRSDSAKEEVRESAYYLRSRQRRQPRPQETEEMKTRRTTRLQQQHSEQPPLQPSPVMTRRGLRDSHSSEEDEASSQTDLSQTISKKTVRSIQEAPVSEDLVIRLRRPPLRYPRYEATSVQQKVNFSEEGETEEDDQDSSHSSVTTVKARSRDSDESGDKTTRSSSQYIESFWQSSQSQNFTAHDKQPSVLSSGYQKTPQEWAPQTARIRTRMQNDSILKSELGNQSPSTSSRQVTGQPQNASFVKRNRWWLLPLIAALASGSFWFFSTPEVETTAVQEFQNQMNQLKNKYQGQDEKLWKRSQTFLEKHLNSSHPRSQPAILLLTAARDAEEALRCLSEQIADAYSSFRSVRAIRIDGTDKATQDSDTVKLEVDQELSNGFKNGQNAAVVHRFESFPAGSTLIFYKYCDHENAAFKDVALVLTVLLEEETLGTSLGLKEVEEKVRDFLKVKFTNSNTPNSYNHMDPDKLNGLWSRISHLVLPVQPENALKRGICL
SMILES,composite z-score [1],z-score [2],composite z-score [3],composite z-score [4],composite z-score [5],composite z-score [6],composite z-score [7],composite z-score [8],composite z-score [9],composite z-score [10]
COc1ccc([Si](C)(C)[C@@H]2[C@@H](CCO)O[C@]3(C(=O)N(Cc4ccccc4)c4ccc(N5CCOC5=O)cc43)[C@H]2C)cc1,1.35,-4.17,0.217,0.623,0.521,0.394,-0.0793,0.0139,0.855,1.09
C=CCC(OC(C)=O)[C@@H]1[C@@H](N(Cc2cccc3ccccc23)C(=O)Cc2ccc(OC)cc2)c2cc(OCCCO)ccc2N1C(=O)c1ccc(-c2ccccc2)cc1 (stereo not given in full),-0.446,0.321,-0.279,-0.228,0.726,-0.157,-0.156,0.546,0.435,0.28
CC(C)N1CC=CC23O[C@@H]4C=CCCOC(=O)C4[C@H]2C(=O)N(CCCO)[C@@H]3C1=O (stereo not given in full),0.0707,-1.15,-0.539,-0.544,-0.694,-0.145,-0.0769,-0.0546,0.263,-0.659
Cc1ccc(NN2C(C(O)c3c(F)cccc3Cl)C=CC3C(=O)N(C4CCCCC4)C(=O)C32)cc1 (stereo not given),0.51,-1.26,-0.348,1.96,1.14,-0.0179,0.261,1.22,0.983,1.93
COc1ccc([C@H]2OC[C@@H]3C[C@H](Cc4ccccc4)C(=O)N32)cc1,0.156,-2.66,0.367,0.106,-0.668,0.188,0.111,-0.113,0.373,1.59
CCCCCCCCCC(O)C1C=CC2C(=O)N(c3ccccc3)C(=O)C2N1Nc1cc(OC)c(OC)c(OC)c1 (stereo not given),0.903,-2.58,-1.12,1.01,1.03,-0.0685,0.239,0.641,0.559,0.774
CCCCC(=C=CC[C@H](O)c1ccc(OCCO)cc1)CCO,0.656,-1.1,-0.917,-0.333,-0.404,-0.124,-0.154,-0.0007,0.92,-0.322
O=C1O[C@@H](c2ccccc2)[C@@H](c2ccccc2)N2[C@@H](c3ccc(OCCO)cc3)[C@]3(C(=O)Nc4ccc(C#CC5=CCCCC5)cc43)[C@@H](C(=O)NC[C@H](O)c3ccccc3)[C@H]12,0.97,-2.54,0.665,1.25,0.7,-0.042,-0.398,1.74,1.12,0.608
[N-]=[N+]=NCc1ccccc1[C@@H]1OC(c2ccc(OCCCO)cc2)=N[C@]1(CCS(=O)(=O)c1ccccc1)C(=O)O,1.31,1.1,-0.151,0.678,0.0892,0.0487,0.0469,0.592,0.953,1.17
[N-]=[N+]=NCc1ccccc1C[C@@]1(C(N)=O)N=C(c2ccc(OCCCO)cc2)O[C@@H]1c1ccccc1,1.43,-1.74,-1.41,1.85,0.989,-0.0417,-0.0035,-0.071,2.07,2.33
O=C1[C@H]2C=C(I)[C@H](C[C@@H]2OCCOCCO)[C@@]12CO2,0.496,-2.21,0.547,-0.315,-0.876,-0.26,-0.243,0.101,0.269,-0.0432
O=C1C2C=CC(C(O)c3ccco3)N(Nc3ccccc3F)C2C(=O)N1c1ccccc1 (stereo not given),0.761,-0.137,-0.46,0.175,-0.0085,0.115,0.184,0.742,0.942,0.25
CC(C)[Si]1(C(C)C)OCc2cc(-c3ccc(-c4ccc(Cl)c(Cl)c4)o3)nc(-c3ccccc3)c21,-0.922,-1.16,-1.59,-0.856,-0.341,-0.16,0.0121,-0.418,-1.16,-0.597
Cc1ccc(S[C@]2(C(=O)NCC(F)(F)F)CC(=O)N(Cc3cc(C(F)(F)F)cc(C(F)(F)F)c3)[C@@H]2c2ccc(CO)cc2)cc1,-0.109,-0.099,-0.968,-0.392,0.159,-0.25,-0.356,0.162,-0.851,-0.633
C=CCC(OC(C)=O)[C@@H]1[C@@H](N(Cc2cc3ccccc3o2)C(=O)Cc2ccc(F)cc2)c2cc(OCCCO)ccc2N1C(=O)Cc1ccc2ccccc2c1 (stereo not given in full),-0.266,0.185,-0.537,0.0637,0.34,-0.147,0.0639,-0.136,0.0568,0.317
COCCOC(=O)N1C(=O)[C@@]2(c3cc(C#CC4(O)CCCCCC4)ccc31)[C@H](c1ccc(O)cc1)N1[C@H](c3ccccc3)[C@H](c3ccccc3)OC(=O)[C@H]1[C@@H]2C(=O)N1CCN(c2ncccn2)CC1,1.35,-1.58,0.45,1.83,0.18,0.0375,0.679,-0.679,1.21,0.383
COC(=O)[C@@]1(Cc2ccc(F)cc2)[C@H]2c3cc(C(=O)N4CCCC4)n(Cc4ccc(C)c(F)c4F)c3C[C@H]2CN1C(=O)c1ccccc1,-0.751,-0.914,-0.419,0.344,0.612,-0.119,-0.0813,0.935,0.65,-0.106
CCC#CCN(Cc1ccccc1Br)[C@H](/C=C/C1CC1)[C@@H](O)Cc1ccccc1,-1.04,-2.19,-0.398,-0.414,-0.659,-0.197,-0.214,-0.209,-0.675,-0.229

SMILES,composite z-score [1],z-score [2],composite z-score [3],composite z-score [4],composite z-score [5],composite z-score [6],composite z-score [7],composite z-score [8],composite z-score [9],composite z-score [10]
CO[C@H]1O[C@H](CO)[C@@H](OC(=O)CCc2ccccc2)[C@@H]2OC(=O)[C@@H](Cc3ccccc3)C/C=C/C[C@H](Cc3ccccc3)C(=O)O[C@@H]12,1.3,-1.97,0.0673,0.485,0.0529,-0.0802,0.772,0.156,-0.161,1.29
O=c1cccc(-c2ccc([N+](=O)[O-])cc2)o1,0.79,-0.885,0.37,-0.273,-0.389,0.0775,0.199,-0.208,1.11,0.38
CCCCC(O)C1C=CC2C(=O)N(C)C(=O)C2N1N(c1ccccc1)c1ccccc1 (stereo not given),0.447,-0.991,0.186,2.06,0.766,-0.0161,0.393,1.53,1.41,1.8
COCCOC(=O)N1C(=O)[C@@]2(c3ccccc31)[C@H](c1ccc(O)cc1)N1[C@H](c3ccccc3)[C@H](c3ccccc3)OC(=O)[C@H]1[C@@H]2C(=O)N1CCN(c2ncccn2)CC1,1.29,-1.51,0.332,0.667,0.618,-0.0084,0.0469,0.927,0.675,0.692
CCCCCCc1nc(Cc2cc(OC)c(OC)c(OC)c2)cc2c1[Si](C(C)C)(C(C)C)OC2,-0.457,-1.96,0.186,-0.112,-0.302,-0.0462,-0.214,-0.174,-0.136,-0.0869
CCOC(=O)C=Cc1cccc(C)c1O,-0.377,0.717,0.111,-0.122,-0.335,-0.1,-0.0769,-0.288,0.0897,0.11
CCOC(=O)C1=CC[C@@H](c2ccccc2F)N(S(=O)(=O)c2ccc(C)cc2)[C@H]1c1ccccc1,1.34,-1.43,0.364,0.509,-0.355,-0.0924,-0.0866,-0.473,0.292,0.42
CCCC[C@@H](O)C1=C(COC)C[C@H]2C(=O)N(C)C(=O)[C@H]2[C@H]1CO,0.0944,-0.338,0.822,-0.419,-0.573,-0.0417,-0.138,-0.267,0.13,-0.165
COC(=O)C1(CC(C)C)C=C2C(=C(c3ccccc3)C(=O)C2C)CN1 (stereo not given),-0.518,-1.33,-0.844,-0.0555,0.358,0.554,0.538,0.689,1.09,-0.194
CCCN1C(=O)[C@@]2(Cc3ccccc31)N=C(c1ccc(OCCCO)cc1)O[C@H]2c1ccccc1,1.41,-2.52,-0.256,0.354,-0.29,0.0857,0.123,0.587,1.28,1.17
Cc1ccc(S[C@]2(C(=O)NCc3ccccc3)CC(=O)N(C3CCCCC3)[C@@H]2c2ccc(CO)cc2I)cc1,1.23,-2.75,-0.364,0.699,-0.267,0.205,-0.0324,-0.18,0.759,0.604
[N-]=[N+]=Nc1ccccc1C[C@]1(C(=O)N2CCOCC2)COC(c2ccc(OCCCO)cc2)=N1,1.41,-1.72,-0.253,0.201,-0.554,0.0317,0.14,-0.527,1.08,0.664
[N-]=[N+]=NCc1ccccc1[C@H]1OC(c2ccc(OCCCO)cc2)=N[C@@]1(Cc1ccccc1N=[N+]=[N-])C(=O)NCC(O)CO (stereo not given in full),1.46,-1.75,-0.591,1.33,0.734,0.112,0.28,1.63,1.48,1.08
COc1cc(NN2C(C(O)c3ccc(N(C)C)cc3)C=CC3C(=O)N(c4ccccc4)C(=O)C32)cc(OC)c1OC (stereo not given),1.36,-0.99,0.143,0.68,0.0572,0.112,0.184,0.531,0.639,0.738
Oc1ccc2cc[n+](Cc3cc4c(cc3Br)OCO4)cc2c1,-1.22,1.65,-0.929,-0.489,0.446,-0.1,-0.0769,-0.0546,-0.346,-0.791
COCCOC(=O)N1C(=O)[C@@]2(c3cc(C#CCCO)ccc31)[C@H](C(=O)Nc1nc3ccccc3s1)[C@H]1C(=O)O[C@H](c3ccccc3)[C@H](c3ccccc3)N1[C@@H]2c1ccc(O)cc1,1.16,-1.65,1.09,0.999,-0.237,-0.0445,0.191,0.566,0.549,1.6
C=C(COC)/C(=C/C[C@H](OC(=O)c1ccncc1)c1ccccc1OCCO)c1cc(C(=O)OC)ccc1OC,1.43,-2.76,0.753,-0.191,-0.59,-0.0687,-0.494,-0.145,-0.353,0.251
